Source: PubChem (Broad Institute)
Shown are actives, neighbours in structure and some others; about 4% of the full set was active somewhere.
Wnt bcat act: Wnt/beta-catenin pathway activators, primary screen, cell-based, plate reader, single point. activation, % at 9.35 µM. 300,000 compounds, 1.2% hits. Wnt/beta-catenin reporter cell assay, activator; in the data active = activation above about 30%, passing the limit was not always enough;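 also: 0% = neutral control wells and 100% = positive control wells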
MITF TRPM1 HTS: activators of MITF-driven TRPM1 promoter reporter, primary screen, cell-based, SK-MEL-5, luciferase, single point. SK-MEL-5 TRPM1-promoter luciferase, 24 h; % of positive control, neutral wells = 0. activation, % at 12.5 µM. 300,000 compounds, 0.75% hits. AID 588334, 2011;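 active = mean activation of at least 80% with every replicate also reaching 80%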;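 also: 0% = neutral control wells and 100% = parthenolide positive control wells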
esBAF inh: Bmi1 luciferase reporter increase in mESCs, primary screen, esBAF inhibitor project, mouse ES cells, Bmi1 luciferase knock-in, single point; 24 h; 100% = twice the neutral-well signal; reporter increase, % at 12.5 µM; 350,000 compounds, 2% hits; AID 602393, 2012; in the data active = activation above about 40%;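 also: 0% = median of the plate's neutral control wells and 100% = double that signal; a rise in the Bmi1 reporter signal indicates esBAF inhibition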
EBV LMP1 NFkB: EBV LMP1-driven NF-kappaB luciferase reporter inhibitors, primary screen, cell-based, luminescence, single point; inhibition, % at 12.5 µM; LMP1-induced NF-kappaB luciferase reporter cells; 350,000 compounds, 0.69% hits; in the data active = inhibition above about 41%;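 also: 0% = neutral control wells and 100% = reference inhibitor control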
TRPM1 prom inh: inhibitors of MITF-dependent TRPM1 promoter reporter, primary screen, cell-based, SK-MEL-5, single point, luciferase. SK-MEL-5 TRPM1 promoter luciferase, 24 h. inhibition, % at 12.5 µM. 330,000 compounds, 0.83% hits. AID 488899, 2010;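 active = mean inhibition across replicates of 60% or more, whatever share of single replicates reaches that level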
Statin myotox sup: suppressors of statin myotoxicity in C2C12 myotubes, primary screen, cell-based, single point, plate reader. rescue of ATP level, % at 7.49 µM. C2C12 myotubes + simvastatin, ATP luminescence, 48 h; scaled: DMSO 0, geranylgeraniol control 100. 330,000 compounds, 0.78% hits. AID 602340, 2012;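 active = mean ATP rescue above about 67%, or every replicate alone reaching that limit, limit read from the data, passing the limit was not always enough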;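 also: myotubes were challenged with 10 µM simvastatin during compound exposure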
An asterisk follows results filed as active; ? = inconclusive; nt = no result shown.

SMILES	Wnt bcat act	MITF TRPM1 HTS	esBAF inh	EBV LMP1 NFkB	TRPM1 prom inh	Statin myotox sup
O=C(CSc1nc2ccccc2c(=O)n1CCCN1CCOCC1)Nc1ccc(Br)cc1	-2.9	7.0	nt	49.2*	-9.5	11.5
Cc1ccc(SCC(=O)NC(C)(C)C)cc1	33.2*	nt	55.8*	-10.2	-42.4	7.4
COc1ccc(/C=N/Nc2ccc(C(=O)O)cc2)cc1OC	33.4*	27.9	6.9	-3.7	-24.7	-17.7
Cc1ccc(NC(=O)CSc2nccn2C)cc1S(=O)(=O)N1CCOCC1	nt	8.2	nt	5.7	-9.7	nt
S=C(NCC1(c2ccccc2)CCCC1)Nc1ccccc1	-3.6	-9.5	-0.4	1.0	8.4	-6.2
COc1cc(OC)c(NC(=O)CCCn2c(=O)oc3ccccc32)cc1Cl	nt	-4.3	nt	-0.1	3.5	nt
Cc1cc(C2=NNC(=NC3CC3)SC2)c(C)n1-c1ccccc1F	-32.9	-98.0	nt	77.9*	98.7*	nt
CN(C)CCCN=c1cc(-c2ccccc2)oc2ccc(Cl)cc12	12.0	84.0*	nt	-34.7	-78.3	nt
c1ccc(C2=Nc3ccccc3OC2)cc1	6.6	-1.1	0.7	1.0	3.1	88.7*
CN(C)c1cccc(C(=O)NC2CCCCCC2)c1	nt	59.2	44.0*	-19.6	-57.3	-6.2
COc1cc(C(=O)Nc2ccc(NC(=O)c3ccccc3)nc2)cc(OC)c1OC	3.6	10.3	7.2	2.8	-9.9	-24.0
NC(CSCc1ccccc1Cl)C(=O)O (stereo not given)	-0.4	-4.0	nt	6.3	7.0	nt
Cc1ccc(-c2cc(-c3ccccc3)no2)c(O)c1	nt	-9.5	nt	2.8	9.5	nt
C[C@H](CO)N1C[C@H](C)[C@@H](CN(C)Cc2ccncc2)Oc2c(NS(=O)(=O)c3ccc(Cl)cc3)cccc2C1=O	-1.0	14.2	-3.7	-3.7	-17.1	-9.6
CC(C)c1ccc(NC(=O)c2cc(Br)ccc2Br)cc1	-0.9	29.1	71.8*	-12.0	-23.1	-5.6
CCOc1ccc2nc(C)cc(Nc3cccc([N+](=O)[O-])c3)c2c1	-2.3	-82.8	nt	-33.8	83.5*	nt
CNC(=O)C[C@H]1CC[C@@H]2[C@@H](COc3ccc(NC(=O)NC4CCCC4)cc3C(=O)N2C)O1	nt	nt	3.5	nt	nt	6.4
CC(=O)Nc1ccc(NC(=O)CN(c2ccc(F)cc2)S(=O)(=O)c2ccc3c(c2)OCCO3)cc1	nt	5.7	-3.6	-7.0	-2.3	4.9
COc1cccc(OC)c1OCCCOc1cccc2cccnc12	17.4	73.7	?	-11.8	-81.2	-23.6
CN(CC(=O)Nc1cccc(F)c1)C(=O)CCNC(=O)c1ccco1	48.9*	0.0	nt	1.8	1.0	nt
Cn1c(SCC(=O)N/N=C/c2ccc([N+](=O)[O-])s2)nnc1-c1ccccc1	-1.0	-70.3	nt	-8.8	71.3*	nt
O=C(N/N=C/c1ccccc1)c1n[nH]c2c1CCCC2	9.2	7.7	-2.2	24.2	-8.1	-14.0
CO[C@H]1CC[C@H]2CCN(C)C(=O)[C@@H](C)[C@H](OC)CN(C)C(=O)c3cccc(C#N)c3OC[C@H]1O2	nt	nt	-0.1	nt	nt	2.9
OC(c1ccc(F)c(F)c1)c1nc(-c2ccc3ccccc3c2)cs1 (stereo not given)	-2.6	nt	67.7*	nt	nt	?
C/C=C/c1ccc2c(c1)O[C@@H](CN(C)Cc1cccc(F)c1)[C@H](C)CN([C@H](C)CO)S2(=O)=O	nt	nt	2.6	nt	nt	-36.9
SMILES	Wnt bcat act	MITF TRPM1 HTS	esBAF inh	EBV LMP1 NFkB	TRPM1 prom inh	Statin myotox sup
CCS(=O)(=O)N1Cc2ccccc2CC1C(=O)Nc1nccs1 (stereo not given)	25.8	29.2	43.7*	-24.4	-31.2	-1.7
CN(Cc1ccccc1)c1ncnc2c1cnn2-c1ccccc1	25.7	85.4*	40.0	-38.2	-82.0	53.0
COc1ccc(NC(=O)c2sc3ncnc(N4CCN(c5ccccn5)CC4)c3c2C)cc1Cl	-1.9	4.7	4.6	44.0*	-7.5	-91.9
CC(C)(C)c1ccc(C(=O)NCCOc2ccccc2)cc1	3.9	nt	-43.0	17.4	9.4	19.3
CS(=O)(=O)N(CC(=O)N/N=C/c1cccs1)c1cccc(Cl)c1Cl	-0.7	nt	-0.1	2.6	-10.8	118.6*
Cc1cccc(N=C2NC(=O)/C(=C\c3cccs3)S2)c1	nt	35.9	nt	-11.3	-43.1	nt
Cc1cccc(NC(=O)CCCCCN2C(=O)c3ccccc3C2=O)n1	nt	1.7	2.7	5.5	-1.5	92.4*
Cc1[nH]c(C)c(S(=O)(=O)N2CCc3ccccc32)c1C(=O)N1CCCCC1	-2.4	2.4	0.0	-0.5	-1.2	2.6
CC(C)NC(=O)Nc1ccc2c(c1)C(=O)N([C@@H](C)CO)C[C@@H](C)[C@H](CN(C)S(=O)(=O)c1cccs1)OCCCC[C@@H](C)O2	nt	nt	4.4	nt	nt	nt
Cn1c(NCc2ccc3occc3c2)nc2cc(-c3cccc(C(F)(F)F)c3)sc2c1=O	-4.0	nt	0.3	nt	nt	-1.2
COc1ccc(OCCCC(=O)Nc2cc([N+](=O)[O-])ccc2C)cc1	nt	0.1	-7.2	-6.0	3.4	73.4*
C[C@H]1CN([C@@H](C)CO)C(=O)Cc2cc(NC(=O)CCCCCC(=O)Nc3ccccc3N)ccc2O[C@@H]1CN(C)Cc1ccc(-c2ccccc2)cc1	nt	nt	35.9	nt	nt	132.8*
C/C(=N/OC(=O)CC(C)C)c1cc(-c2ccc(Cl)cc2)no1	6.7	86.3*	nt	-17.9	-87.9	nt
Cn1ccnc1SCC(=O)Nc1ccc2ccccc2c1	nt	47.5	-0.8	2.8	-49.8	-3.6
COc1ccc(NC(=O)Nc2cccc3c2O[C@H](CN(C)S(C)(=O)=O)[C@@H](C)CN([C@H](C)CO)C3=O)cc1	-0.2	11.5	0.8	1.8	-11.7	0.2
O=C(c1cc(COc2ccc(F)cc2F)on1)N1C[C@H]2CC[C@H]1C2	14.5	79.1	46.1*	-9.5	-74.6	-5.8
COc1cccc(NC(=O)CN(C)C(=O)c2sc3cc(Cl)ccc3c2Cl)c1	-0.8	2.2	-5.2	5.4	-1.7	-2.2
CCOc1c(/C=C(\C#N)C(N)=O)c2ccccc2n1CC	nt	-0.6	nt	7.4	5.3	nt
CN1C(=O)C2(N=c3ccccc3=N2)c2ccccc21	1.2	-29.0	41.1*	0.5	28.3	2.0
Oc1ccc(Cl)cc1-c1cc(-c2ccco2)[nH]n1	6.0	-4.2	11.3	-9.4	5.6	3.3
